According to PubChem BioAssay:

Tested on: not listed separately
Experiment: anti-His antibody binders, primary screen, artefact control for SMM control protein annotation, biochemical, small-molecule microarray, 635 nm fluorescence (AID 1128);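 also: score merges feature fluorescence with signal-to-noise for each printed compound spot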
Settings: anti-His Alexa647 antibody binding, higher = more signal

Structure (SMILES) | composite z-score
O=C1C[C@H](c2ccccc2)[C@H](c2ccc(Br)cc2)O1 | 0.443
CO[C@H]1COC(=O)CC=C[C@@H](C)COC(=O)[C@H]2CCCN2C(=O)CC=C[C@H]1C | -0.19
O=C(NN=C1C[C@@H](O)[C@@H](O)[C@@H]2[C@@H]3C(=O)N(Cc4ccccc4)C(=O)[C@@H]3CC[C@H]12)OCc1ccccc1 | -0.136

Tested on: Human papillomavirus type 1a E7 protein (residues 1-88)
Experiment: HPV1a E7 small-molecule binders, primary screen, biochemical, small-molecule microarray, residues 1-88, 635 nm (AID 1129)
Settings: small-molecule microarray binding, fluorescence 635 nm; higher = more signal

Structure (SMILES) | composite z-score
CON=C(C)CCN1CCCCc2nc(C)c(C)cc21 | -0.27
CCOC(=O)[C@H](Cc1ccccc1)NC(=O)CCC1CC(OC(=O)NCc2cccc3ccccc23)CC2(CCCC(COC(=O)NCC3CCCCC3)O2)O1 (some centres undefined) | 1.06
CO[C@H]1COC(=O)CCC[C@H](C)[C@@H](OC)COC(=O)CC=C[C@@H]1C | -0.117
C[C@H]1C=CCC(=O)OC[C@H](C)C(=O)N2CCC[C@H]2C(=O)OC1 | -1.44
CC(=O)OC[C@H]1O[C@H](CCON=C(C)C)C=C[C@@H]1OC(C)=O | -0.33
CC(C)[C@@H](OCc1ccccc1)[C@H](C)C=NO[C@@H](C)c1cn([C@H](CO)Cc2ccccc2)nn1 | -0.147
O=C1C2=CC[C@H]3C(=O)N(C4CCCCC4)C(=O)[C@H]3[C@H]2[C@H](O)[C@@H]2O[C@H]12 | -0.958
CC(C)(C)N1C(=O)[C@H]2[C@H]3[C@H](O)[C@H](O)CC(=NNC(=O)OCc4ccccc4)[C@H]3CC[C@H]2C1=O | 0.848
CC(C)(C)N1C(=O)[C@H]2[C@H]3[C@H](O)[C@H](O)CC(=NNC(=O)OCc4ccccc4)[C@@H]3CC[C@H]2C1=O | 0.486
O=C1C2=CC[C@H]3C(=O)N(C[C@@H]4CCCO4)C(=O)[C@H]3[C@H]2[C@H](O)[C@@H]2O[C@H]12 | 0.611
CO[C@@H]1C=CCC(=O)N[C@@H](C)C(=O)OC[C@@H](NS(=O)(=O)c2ccc(C)cc2)[C@H](C)C=CCC(=O)OC[C@H]1C | -0.56
C[C@@H]1CC[C@@H](C(=O)O)N[C@H]1c1cccc(N2CCOCC2)c1 | 0.827
CO[C@@H]1COC(=O)[C@@H]2CCCN2C(=O)[C@@H](C)COC(=O)CCC[C@H]1C | 0.0997
O=C1[C@H]2[C@H]3[C@H](O)[C@H](O)CC(=NOC[C@@H](O)COCc4ccco4)[C@@H]3CC[C@H]2C(=O)N1C1CCCCC1 | -0.244
CC(CCC(=O)OC[C@H]1O[C@H](C#Cc2ccccc2)C=C[C@@H]1Oc1ccc(C)cc1)=NO[C@H](C)c1cn([C@@H]2COC[C@H]2O)nn1 | -0.0794
C[C@H]1CC[C@H]2C(=O)N[C@H](Cc3ccccc3)C(=O)N2[C@@H]1c1ccccc1 | -0.138
CC(=O)OC[C@H]1O[C@H](CC=NO[C@H](C)c2cn([C@@H]3COC[C@H]3O)nn2)C=C[C@@H]1OC(C)=O | 0.179
O=C1CCCC=C1C(O)COCc1ccccc1 (centres undefined) | -1.33

Structure (SMILES) | composite z-score
COc1ccc(COC(=O)NN=C2C[C@@H](O)[C@@H](O)[C@@H]3[C@@H]4C(=O)N(C5CCCCC5)C(=O)[C@@H]4CC[C@@H]23)cc1 | -0.0517
COC(=O)CC=C[C@@H](C)[C@@H](C=NOC[C@@H](O)COCc1ccco1)OC | -0.464
O=C1[C@H]2[C@H]3[C@H](O)[C@H](O)CC(=NO[C@@H]4O[C@H](CO)[C@@H](O)[C@H](O)[C@H]4O)[C@@H]3CC[C@H]2C(=O)N1C[C@@H]1CCCO1 | 1.15
O=C1[C@H]2[C@H]3[C@H](O)[C@H](O)CC(=NOC[C@@H](O)COCc4ccco4)[C@@H]3CC[C@H]2C(=O)N1Cc1ccccc1 | 1.26
CCOC(=O)[C@H](Cc1ccccc1)NC(=O)CCC1CC(OC(=O)NCCc2ccc(F)cc2)CC2(CCCC(COC(=O)NCc3cccc(C(F)(F)F)c3)O2)O1 (some centres undefined) | 1.16
O=C1C=C[C@@H](O)[C@@H]2[C@@H]3C(=O)N(C4CCCCC4)C(=O)[C@@H]3CC[C@@H]12 | 0.55
CCN1C(=O)[C@H]2[C@@H]3C(=CC[C@H]2C1=O)C(=O)[C@H]1O[C@H]1[C@H]3O | 0.491
CCOC(=O)[C@H](Cc1ccccc1)NC(=O)CCC1CC(OC(=O)NCc2ccc3c(c2)OCO3)CC2(CCCC(COC(=O)NCCOc3ccccc3)O2)O1 (some centres undefined) | 1.16
CCN1C(=O)[C@H]2[C@H]3[C@H](O)[C@H](O)CC(=NO[C@H](C)c4cn([C@H](CO)Cc5ccccc5)nn4)[C@@H]3CC[C@H]2C1=O | 1.07
COC(OC)[C@@H](C)[C@H](OC)[C@@H](C)[C@H](OC)c1ccccc1 | 0.104
CO[C@@H]1COC(=O)[C@H](CCSC)NC(=O)CC=C[C@@H](C)COC(=O)[C@@H]2CCCN2C(=O)CC=C[C@H]1C | 0.258
CC(C)=NO[C@H](C)c1cn([C@@H]2COC[C@H]2O)nn1 | 0.661
CC(C)=NOC(C)CN1CCCc2nc(C)c(C)cc21 (centres undefined) | 0.964
CC#CCOCCC=C1c2ccccc2[C@@H](OC)[C@@H]1C | -0.0931
O=C1[C@H]2[C@H]3[C@H](O)[C@H](O)CC(=NO[C@@H]4O[C@H](CO)[C@@H](O)[C@H](O)[C@H]4O)[C@H]3CC[C@H]2C(=O)N1C[C@@H]1CCCO1 | -0.178
O=C1C[C@H](c2ccccc2)[C@H](c2ccc(Br)cc2)O1 | -0.374
CO[C@H]1COC(=O)CC=C[C@@H](C)COC(=O)[C@H]2CCCN2C(=O)CC=C[C@H]1C | -1.54
O=C(NN=C1C[C@@H](O)[C@@H](O)[C@@H]2[C@@H]3C(=O)N(Cc4ccccc4)C(=O)[C@@H]3CC[C@H]12)OCc1ccccc1 | -0.0677
